The list is not random: actives were taken first. Their share in the collection is about 19%.
IL1B secr inh = inhibitors of inflammasome signaling (IL-1 beta secretion); THP-1 LPS/ATP IL-1B secretion, AlphaLISA, 16 h; active compounds read low; activity change, % at 57.5 µM; hit rate 4.7% among 360,000; in the data active = activity change below about -50%; inconclusive = mostly about -30% to -49%
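THP-1 cells pretreated 1 hr with compounds (up to 57.5 uM final), then stimulated with LPS (250 ng/mL final) plus ATP (1.25 mM final); secreted IL-1B measured by AlphaLISA after 16 hr, decreased signal indicating inhibition.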
TDP1 cell noCPT = qHTS for Inhibitors of human tyrosyl-DNA phosphodiesterase 1 (TDP1): qHTS in cells in absence of CPT. hit rate 15% among 420,000. Potency, µM (titrated, usually from 46.2 µM), without a hit: at the top dose activity change, negative = growth inhibition, usual class: inhibitors. AID 686978, 2013. DT40 Tdp1-/- hTDP1 cells, no CPT, ATP luminescence, 48 h; note: potency is the fitted concentration of half-maximal effect; nearly all actives have a fitted effect of over 55% in size
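Chicken DT40 Tdp1-/- cells complemented with human TDP1, screened without camptothecin (DMSO vehicle only), 400 cells/well. Compounds pin-transferred, cells incubated at 37 °C for at least 48 hr. Growth read as ATP-dependent luminescence (CellTiter-Glo, 30 min at RT).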
DT40 TDP1 CPT = DT40-hTDP1 cell growth loss with CPT; chicken DT40 Tdp1-/-;hTDP1 cells + 20 nM CPT, ATP luminescence, 48 h; Potency, µM (titrated, usually from 46.2 µM), inactives show at the highest dose activity change, negative = growth inhibition, hits mostly inhibitors; hit rate 12% among 420,000; AID 686979; note: potency is the fitted concentration of half-maximal effect; nearly all actives have a fitted effect of over 55% in size
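Chicken DT40 Tdp1-/- cells stably complemented with human TDP1 were seeded at 400 cells/well in medium containing 20 nM camptothecin, exposed to pin-transferred compounds, and grown at 37 °C for at least 48 hr. Viability was read as ATP luminescence.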
HT1080-NT tox = kills 2HG-producing HT-1080-NT fibrosarcoma cells | HT-1080-NT fibrosarcoma viability, CellTiter-Glo ATP luminescence, 48 h | Potency, µM (series often up to 46.1 µM), without a hit: at the highest dose activity, negative = less viability, most hits filed as cytotoxic | hit rate 1.6% among 360,000;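 note: NT is the 2HG producing partner of a matched IDH1 knockdown line; potency is the fitted concentration of half-maximal effect; 0% = DMSO-treated cells and -100% = media-only wells without cells; nearly all actives have a fitted effect of over 55% in size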
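A 48-hour cytotoxicity screen used HT-1080-NT cells plated 2 hours before compound delivery. ATP-based CellTiter-Glo luminescence measured viability, normalized to DMSO and no-cell controls.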
HT1080 IDH1KD tx = toxicity to HT-1080 IDH1 knockdown cells (counter line). HT-1080 IDH1 knockdown viability, ATP luminescence, 48 h. Potency, µM (titrated, usually from 46.1 µM), for inactives: at the highest dose activity, negative = toxicity, usual class: cytotoxic. hit rate 2% among 360,000;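 note: potency is the fitted concentration of half-maximal effect; 0% = DMSO wells and -100% = cell-free medium wells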
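Luminescent ATP read-out (CellTiter-Glo, 10 min at room temperature) after 48 h compound exposure at 37 °C gave viability of IDH1-knockdown HT-1080 cells. Activity was normalised to DMSO and cell-free wells, then fitted as concentration-response curves.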
* marks the source's active call; other numbers are inactive results; u = inconclusive; x = no result shown; ! = repeats disagree; [ ] = dose if it differs, or a comment. Unless noted, calls come from the whole dose curve; as a rule, active = well fitted curve in the direction sought with a large enough effect; inconclusive = small, poorly fitted or top-dose-only effect, or another doubt; inactive = no such curve, though single readings can be large; an effect the other way counts as inactive or inconclusive. Unless noted, % is set by controls: 0 for no effect and ±100 for the full control effect.

SMILES	IL1B secr inh	TDP1 cell noCPT	DT40 TDP1 CPT	HT1080-NT tox	HT1080 IDH1KD tx
Cn1c2ccccc2c(=O)c2c(=O)n(-c3ccccc3)c(-c3ccc(C(C)(C)C)cc3)nc21	65	u	u	-7%	8%
Nc1ncccc1C(=O)OCC(=O)N1CCN(S(=O)(=O)c2ccc(Cl)cc2)CC1	-12	u	u	-11%	-13%
CCN(CC)S(=O)(=O)c1cccc(-c2nnc(SCCOc3ccc(Cl)cc3)o2)c1	-10	u	23µM*	-3%	u
Nc1nc(Cl)nc2c1ncn2C1OCC(O)C(O)C1O (configuration not stated)	0	-15%	-19%	11%	8%
COc1ccccc1CCNC(=O)C(=O)NCC(c1cccs1)S(=O)(=O)c1ccc(C)cc1 (configuration not stated)	x	21µM*	15µM*	x	x
COCCNC(=O)/C(C#N)=C/c1ccc(O)cc1	2	-14%	-21%	-10%	-13%
CC(=O)c1ccc(S(=O)(=O)NCCC(=O)NC2CCN(Cc3ccccc3)CC2)cc1	-87*	u	-13%	-2%	4%
COc1ccc(-c2csc(C(O)c3ccc(F)c(F)c3)n2)cc1 (configuration not stated)	6	13µM*	18µM*	-18%	u
COc1ccc(OC)c(CNC(=O)C2CCCN(c3ncnc4onc(-c5ccc(F)cc5)c34)C2)c1 (configuration not stated)	x	-8%	4%	x	x
Cc1ccccc1N1CCN(c2ccc(NC(=O)C3CCCCC3C(=O)O)cc2)CC1 (configuration not stated)	-3	9.2µM*	u	-5%	-1%
Cc1ccc(S(=O)(=O)N2CCN(C(=O)Cn3nc(C(=O)O)c4ccccc4c3=O)CC2)cc1	0	-22%	2%	1%	0%
COCCN(Cc1ccc(C)cc1)C(=O)[C@H]1O[C@@H](n2ccc(N)nc2=O)[C@H](O)[C@@H]1O	29	4%	-13%	7%	18%
CCOC(=O)N(C)c1c(CC)nc2c(OCc3cc(Cl)cc(Cl)c3)cccn12	u	21µM*	u	u	u
COc1cccc(C(=O)N(Cc2ccccc2)Cc2cc3cc4c(cc3[nH]c2=O)OCCO4)c1	-11	21µM*	13µM*	u	u
COc1cccc(/C=N/NC(=O)CCC(=O)Nc2ccc(Br)cc2)c1	-3	-8%	-18%	0%	0%
Cn1ccnc1Sc1ccc(/C=N/NC(=O)c2ccccc2O)cc1[N+](=O)[O-]	23	-15%	-23%	3%	-4%
CCOC(=O)N1CCN(CC(=O)Nc2ccccc2C(=O)Nc2ccccc2)CC1	-4	u	u	15%	13%
N/C(=N\OC(=O)c1cccs1)c1ccccc1	-14	u	u	3%	-6%
O=C(CSCc1cnn(-c2ccccc2)c1-n1cccc1)Nc1ccc(F)cc1F	x	18µM*	u	x	x
CCOc1cc(CNCCCN2CCOCC2)cc(Br)c1OCC(=O)Nc1cccc(C(F)(F)F)c1	-22	4.1µM*	5.2µM*	u	u
O=C(Nc1cccc(Cl)c1)Nc1csc([N+](=O)[O-])c1	x	2.3µM*	2.9µM*	21µM*	7.3µM*
Cc1cccc(-c2nnc(SCC(=O)N3c4ccccc4CCc4ccccc43)n2C)c1	-56*	23µM*	u	1%	1%
COc1ccc(-n2ncc(C(=O)N3CCN(c4ncccn4)CC3)c2C2CCN(C(=O)OC(C)(C)C)CC2)cc1	x	-13%	-15%	x	x
C/C(Cn1cnc([N+](=O)[O-])n1)=N\NC(=O)c1ccccc1O	-14	2%	5%	-11%	2%
Cc1ccc(S(=O)(=O)N2CCN(C(=O)CN3C(=O)c4ccc([N+](=O)[O-])cc4C3=O)CC2)cc1C	17	-2%	-11%	0%	6%
SMILES	IL1B secr inh	TDP1 cell noCPT	DT40 TDP1 CPT	HT1080-NT tox	HT1080 IDH1KD tx
Cc1ccc(NC(=O)c2ccc([N+](=O)[O-])o2)c(C)c1	-68*	u	23µM*	-1%	u
CC1=C(C(=O)Nc2cccc(C(F)(F)F)c2)C2(CCCCCC2)OC1=O	x	u	16µM*	x	x
CCc1ccc2occ(CC(=O)Nc3sc4c(c3C(=O)OC)CCC4)c2c1	x	18µM*	13µM*	x	x
CCOC(=O)C1CCN(C(=O)CNC(=O)c2nn(-c3ccc(OC)c(OC)c3)c(=O)c3ccccc23)CC1	-26	u	3%	1%	3%
OCCO[C@@H]1[C@@H](O)[C@H](O)[C@@H](CO)O[C@@H]1O	x	-16%	7%	x	x
CCc1ccc(CNC(=O)c2cccc(-n3c(C)nc4cccnc43)c2)cc1	x	16µM*	13µM*	x	x
CCOc1ccc(NC(=O)c2cc3sc(Cl)cc3n2CC)cc1	x	u	-29%	x	x
O=C(Sc1n[nH]c(=O)[nH]c1=O)c1ccccc1	8	-10%	-24%	9%	9%
COc1cc(O)c(C(CCN2CCCCC2)c2ccc(N(C)C)cc2)c(OC)c1 (configuration not stated)	u	6.5µM*	16µM*	-3%	-2%
COc1ccc(CCNC(=O)CSc2cn(CCNC(=O)c3ccc(OC)c(OC)c3)c3ccccc23)cc1OC	x	23µM*	u	x	x
CCOC(=O)N1CCN(C(=O)c2cc3cc(Cl)ccc3[nH]2)CC1	-4	u	u	1%	3%
O=C(Nc1nnc(-c2ccncc2)s1)Nc1ccccc1F	-19	u	u	1%	11%
Cc1ccc(CN(C(=O)COc2ccc(F)cc2)C2CCS(=O)(=O)C2)o1 (configuration not stated)	x	-13%	-14%	x	x
CC(O)[C@@H](NC(=O)C1CCC(CNC(=O)[C@H](Cc2ccccc2)NC(=O)OC(C)(C)C)CC1)C(=O)O (some centres not stated)	8	7%	-3%	12%	19%
CC(=O)c1c(C)[nH]c(C(=O)Nc2ccc(C)c(C)c2)c1C	-26	-2%	-3%	u	20%
CC(C)CN(CC(C)C)c1ccc(/C=N/n2cnnc2)cc1[N+](=O)[O-]	-55*	u	u	-14%	-1%
COc1ccccc1NC(=O)Cn1ncc2c1-c1ccccc1OC2	-22	u	15µM*	-3%	2%
COc1cnc(-c2ccccn2)nc1Sc1cccc(Cl)c1	-8	1.3µM*	1.3µM*	u	u
O=C(NCCN1CCC(n2c(=O)[nH]c3ccccc32)CC1)c1cccnc1Cl	u	-28%	u	15%	12%
